# Test results from PMC4552634, “A New Set of Chemical Starting Points with Plasmodium falciparum Transmission-Blocking Potential for Antimalarial Drug Discovery” (PLoS ONE, 2015).
# Read-outs that look alike come from different tables or passages of the source. Among all 13,000 compounds or so, about 3,200 (25%) showed an effect of 50% or more. This is one part of the list. Peptide text beside a SMILES is read from it. * marks the point of attachment. Octanoyl = CCCCCCCC(=O)*
# Test system: P. falciparum stage V gametocytes
# Parameters: BacTiter-Glo ATP luminescence viability of purified stage V gametocytes in 384-well plates, per cent inhibition versus DMSO
# Settings: 48 h, 5 µM, inhibitor
SMILES,% Inhibition,% Inhibition (% Inhibition)
O=C(Cn1c(CCc2cccc(F)c2F)nc(=O)c2cccnc21)N(Cc1ccc(-c2ccc(C(F)(F)F)cc2)cc1)C1CCN(C2CCOCC2)CC1 [TCMDC-136501],53.37%,–
COc1ccc2ncc(F)c(CCN3C4CCC3CC(NCc3cc5c(cn3)OCS5)C4)c2n1 (stereo not drawn) [TCMDC-135637],24.95%,–
O=c1cc(NCCCNCc2cccc(C(F)(F)F)c2Cl)[nH]c2ccccc12 [TCMDC-139421],-19.98%,–
COc1ccc2c(=O)c3ccc(OC)cc3[nH]c2c1 [TCMDC-132054],37.12%,–
N#Cc1cccc(NC(=O)Nc2cccc(-c3ccc(-c4nc5ccc(C(F)(F)F)cc5[nH]4)cc3)c2)c1 [TCMDC-133191],-49.97%,–
FC(F)(F)c1cc(Nc2ccc(Oc3ccccc3)cc2)c2cc(-c3ccncc3)ccc2n1 [TCMDC-138549],-36.95%,–
Cc1cc(N[C@@H](CC(C)C)C(=O)NCc2cccs2)nc(NCCc2cccs2)n1 [TCMDC-134815],136.3%,–
Cc1ccc(C(NC(=O)c2ccccc2)c2ccc3cccnc3c2O)cc1 (stereo not drawn) [TCMDC-125552],16.34%,–
O=C(/C=C/c1ccc2ccccc2c1)NC1CCC(CN2CCC(c3c[nH]c4ccccc34)CC2)CC1 (stereo not drawn) [TCMDC-139707],26.41%,–
CC(CN(C)C)C(=O)Nc1cccc(-c2cccc(-c3nc4ccc(F)cc4[nH]3)c2)c1 (stereo not drawn) [TCMDC-137104],-36.15%,–
COc1ccc2nccc([C@@H](O)CN3CCC(NCCOc4ccncc4)CC3)c2c1 [TCMDC-140574],11.37%,–
CC(C)(C)c1ccc(CN2CCC(CNC(=O)c3cc(-c4ccccc4)nc4ccccc34)CC2)cc1 [TCMDC-139154],75.79%,–
CCCCCc1cc(O)c2c(c1)OC(C)(C)CC2C1=CCN(Cc2ccccc2)CC1 (stereo not drawn) [TCMDC-131335],-27.18%,–
CCCCn1c(N)c(N(Cc2ccco2)C(=O)C=Cc2cc(OC)c3c(c2)OCCO3)c(=O)[nH]c1=O [TCMDC-125328],-14%,–
COCCN1CCN(Cc2ccc(-c3ccc(-c4nc5ccc(F)cc5[nH]4)cc3)cc2)CC1 [TCMDC-133022],-25.91%,–
COC(=O)c1sc(-c2ccc(Cl)cc2)cc1N(CCCN1CCC(N2CCCCC2)CC1)S(=O)(=O)c1ccc(C)cc1 [TCMDC-135561],98.34%,–
CN1CCN(c2cccc(Nc3nccc(NCC(O)c4ccccc4)n3)c2)CC1 (stereo not drawn) [TCMDC-136468],11.64%,–
Nc1nc(-c2ccc3c(Nc4ccc(F)c(Cl)c4)ccnc3c2)cs1 [TCMDC-138353],24.85%,–
c1ccc2c(NCCCCCCCCNc3ccnc4ccccc34)ccnc2c1 [TCMDC-137751],124.8%,–
COc1ccc(NC(=O)[C@H](CC(C)C)Nc2cc(C)nc(NCCc3cccs3)n2)cc1 [TCMDC-134875],-27.08%,–
COc1cc2c(c(Cl)c1OC)CCN(Cc1ccccc1)CC2c1ccc(C(N)=O)cc1 (stereo not drawn) [TCMDC-132074],48.86%,–
CN1CCCC(CN2CCN(Cc3ccc(-c4ccc(-c5nc6ccccc6[nH]5)s4)cc3)CC2)C1 (stereo not drawn) [TCMDC-133889],85.26%,–

SMILES,% Inhibition,% Inhibition (% Inhibition)
Cc1cccc(C(=O)NC(NC(=S)Nc2cc(Cl)ccc2Cl)C(Cl)(Cl)Cl)c1 (stereo not drawn) [TCMDC-124254],-20.87%,–
COc1ccc(S(=O)(=O)Nc2cc(Br)cc3c2OCCC3)cc1N1CCN(C(=O)C(Cl)(Cl)Cl)CC1 [TCMDC-139661],-19.32%,–
CC(=O)Nc1cccc(C(=O)Nc2nc3ccc(-c4cc(=O)[nH]c(Nc5ccccc5Cl)n4)cc3[nH]2)c1 [TCMDC-135793],-20.56%,–
CCNc1cc(C)nc(Nc2ccc(F)cc2)n1 [TCMDC-134008],39.4%,–
CCC(=O)N1CCc2cc(Br)cc(S(=O)(=O)N3CC(C)CC(C)C3)c21 (stereo not drawn) [TCMDC-123873],-4.792%,–
O=C(Cn1c(CCc2cccc(F)c2F)cc(=O)c2cccnc21)N(CCCn1ccnc1)Cc1ccc(-c2ccc(C(F)(F)F)cc2)cc1 [TCMDC-141469],1.607%,–
CC(C)(C)c1ccc(C(=O)N2CCC3(CC2)C(=O)N(CC(=O)NCC2CCCO2)CN3c2ccccc2)cc1 (stereo not drawn) [TCMDC-125172],-58.74%,–
NC(N)=NC(=O)Nc1ccc(Cl)c(Cl)c1 [TCMDC-124295],-4.176%,–
CC(C)(C)OC(=O)NCc1ccc(Nc2nnc(-c3ccc(OCC(=O)NCc4ccc(C(C)(C)C)cc4)c([N+](=O)[O-])c3)o2)cc1 [TCMDC-134991],114.3%,–
O=S(=O)(NCCN1CCCC1)c1ccc(-c2ccc(CNCc3ccsc3)cc2)cc1 [TCMDC-132281],102.2%,–
O=C(Nc1ccc(Cl)cc1F)N[C@H]1CCN(CCCCCNC(=O)C2CC2c2ccc(Cl)c(Cl)c2)C1 (stereo partly drawn) [TCMDC-136269],0.8246%,–
CCOC(=O)N1CCC(NC(=O)c2ccc(C(C)(C)C)cc2OC)CC1 [TCMDC-139314],15.99%,–
COc1ccc(CNC2CCN(C)CC2)cc1-c1ccc(S(=O)(=O)NCCc2ccccn2)s1 [TCMDC-132256],13.25%,–
O=C1COc2ccccc2N1CCN1CCC(NCc2ccc(-c3cccs3)cc2)CC1 [TCMDC-135135],-33.37%,–
COc1cc2nc(Nc3ccc4c(cnn4Cc4ccccc4)c3)nc(Nc3ccc4c(cnn4Cc4ccccc4)c3)c2cc1OC [TCMDC-138020],106.8%,–
CC(C)C[C@H](NC(=O)c1cc2ccccc2s1)C(=O)N[C@H]1CCN(Cc2ccc(OCCCN(C)C)c(Cl)c2)C1 [TCMDC-140291],44.54%,–
CCOc1ccc2nc(C)cc(NN=Cc3cccc(C)n3)c2c1 [TCMDC-142050],48.92%,–
CC(=O)N1N=C(c2cccs2)Sc2c1nc(-c1ccc(Cl)cc1)n2C(C)=O [TCMDC-124898],78.97%,–
CCCCCCCC(=O)N[C@@H](Cc1ccccc1)C(=O)N[C@H](C(=O)O)C(C)C [TCMDC-139536] (Octanoyl-Phe-Val-OH),1.099%,–
O=C(Nc1cccc(C(F)(F)F)c1)c1ccc(S(=O)(=O)NCC2CCN(CC3CCCCC3)CC2)cc1 [TCMDC-132776],87.8%,–
O=C(NCc1ccc(F)cc1)Nc1cccc(-c2ccc(-c3nc4ccc(F)cc4[nH]3)cc2)c1 [TCMDC-133301],-42.08%,–
COc1ccc(/C=C/C(=O)Nc2ccc(-c3ccncc3)cc2)cc1CCCN(C)C [TCMDC-132082],72.07%,–

SMILES,% Inhibition,% Inhibition (% Inhibition)
CCC(CC(NCCCCNC(=O)c1ccc(NC(=O)c2ccc(Cl)cc2)cc1)c1ccccc1)c1ccccc1OC (stereo not drawn) [TCMDC-138579],–,48.18%
Cc1c(Cc2ccc(F)cc2)c(Cl)nc2nc(N)nc(N)c12 [TCMDC-137680],-6.829%,–
C=C[C@H]1CN2CC[C@H]1C[C@H]2[C@H](O)c1cc(/C=C/c2ccc(F)cc2)nc2ccc(OC)cc12 [TCMDC-141366],-44.1%,–
O=C(NCCc1ccccc1)N(Cc1ccccc1-c1cccc(CNCCc2ccccc2)c1)C1CCN(Cc2ccccc2)CC1 [TCMDC-140610],46.01%,–
Nc1ncc(Cc2ccc3c(ccc4ccccc43)c2)c(N)n1 [TCMDC-137874],19.52%,–
Cc1cc(-c2nc3ccc(CN4CCN(C)CC4)cc3[nH]2)nn1Cc1cc(Cl)ccc1OCc1ccccc1 [TCMDC-136883],19.79%,–
CCN(CC)CCN(Cc1ccc(-c2ccc(C(F)(F)F)cc2)cc1)C(=O)Cn1c(SCc2ccc(F)c(F)c2F)nc(=O)c2c1CCC2 [TCMDC-141063],82.6%,–
COc1ccc2nccc(N3CCC(SCCNCc4ccc5c(n4)NC(=O)CS5)C3)c2n1 (stereo not drawn) [TCMDC-134285],-20.26%,–
COc1cccc(CNC(=O)c2cccc(-c3ccc(CN4CCC(N5CCCC5)CC4)cc3)n2)c1 [TCMDC-134416],30.7%,–
Cc1ccc2nc(C)cc(Nc3ccccc3O)c2c1 [TCMDC-123660],-31.17%,–
CNC(=O)/C=C/c1cc(NC(=O)Nc2cc(C)nc3c(F)cccc23)ccc1OC [TCMDC-140324],-6.922%,–
Nc1ncc(-c2ccccc2)cc1/C=C/c1cccnc1 [TCMDC-135534],59.51%,–
Cc1ccc(F)c(OCC2CCN(c3ncc(C(=O)NC4CC4)cc3Cl)CC2)c1 [TCMDC-134038],21.14%,–
O=C(/C=C/c1ccc(Cl)c(Cl)c1)NCCCCCN1CCC(c2c[nH]c3ccccc23)CC1 [TCMDC-139172],95.4%,–
COc1cccc(CNC(=O)c2ccnc(-c3cccc(CN(C)C4CCN(C)CC4)c3)c2)c1 [TCMDC-134500],23.23%,–
Cc1cccc(C)c1N1CCN(C2CCC(NC(=O)/C=C/c3ccccc3)CC2)CC1 (stereo not drawn) [TCMDC-132881],-29.57%,–
CN(C)CCc1coc2ccc(C(=O)Nc3ccc(-c4ccc(O)cc4)cc3)cc12 [TCMDC-132005],-54.25%,–
Nc1nc2ccc(CN(C=O)c3ccc(C(=O)N[C@@H](CCC(=O)O)C(=O)O)cc3)cc2c(=O)[nH]1 [TCMDC-132048],3.734%,–
CN1CCN(CC(=O)Nc2ccc(-c3csc(-c4nc5ccccc5[nH]4)c3)cc2)CC1 [TCMDC-132392],-27.46%,–
CSc1ccc(CN2CCC(NC(=O)c3ccc(-c4cccc(C(F)(F)F)c4)s3)CC2)cc1 [TCMDC-134340],5.591%,–
N#Cc1ccc(NC(=NCc2cccnc2)Nc2ccc(-c3ccccc3)cc2)c(O)c1 [TCMDC-140208],-10.63%,–
C=CCNC(=O)C(C)c1ccc2cc(OC)ccc2c1 (stereo not drawn) [TCMDC-132021],24.74%,–
